Source: ChEMBL document CHEMBL3433997, “St. Jude Leishmania screening dataset” (2016)

Each molecule was assayed against Glucose transporter (Leishmania mexicana) (UniProt O61059) (assay: ST_JUDE_LEISH: Cytotoxicity at 2uM final concentration against transgenic Leishmania Mexicana promastigotes LmGT2 that are glucose transport deficient and complemented with the L. Mexicana glucose transporter 2. Activity is measured by DNA content using SYBR green in vitro).
Assay type: functional
`CCC(C)NS(=O)(=O)c1ccc2nc(Nc3ccc(C)c(Cl)c3)n(C(C)C(C)C)c2c1` (stereo not given) gave an inhibition of 1.6%.
Molecule `Clc1ccc2c(NN=Cc3ccccc3)ccnc2c1` has an inhibition of 7.07%.
`COc1cc2nc(Nc3ccc4c(cnn4Cc4ccccc4)c3)nc(Nc3ccc4c(cnn4Cc4ccccc4)c3)c2cc1OC` showed an inhibition of 0.51%.
For `Cn1nc2ccc3ccccc3c2nc1=N`, the inhibition was 18.6%.
For `Cc1cccc2nc(-c3ccc(-c4ccc(NC(=O)NCc5cccc(F)c5)cc4)s3)[nH]c12`, the inhibition was 5.43%.
`CN(C)C1CCN(Cc2ccc(N3CCN(Cc4cccc5[nH]ccc45)CC3)nc2)CC1` showed an inhibition of 2.99%.
Work on `Cc1cc(O)c(C(C)C)cc1C1(c2cc(C(C)C)c(O)cc2C)OC(=O)c2ccccc21` yielded an inhibition of 6.75%.
Work on `O=C(Nc1cccc(CN2CCCN(Cc3ccc(O)cc3)CC2)c1)c1ccc2ccccc2n1` yielded an inhibition of -3.88%.
For `Cc1nc(C)n(CC(=O)Nc2cccc(-c3cccc(-c4nc5cc(C(F)(F)F)ccc5[nH]4)c3)c2)n1`, the inhibition was 7.09%.
`CN(C)CC1CCCN1Cc1ccccc1-c1cnn(C)c(=O)c1Oc1cccc(C#N)c1` (stereo not given) was tested, and the inhibition was 3.52%.
Work on `Cc1c(C(=O)N2CCCC(C(F)(F)F)C2)sc2cccc(F)c12` (stereo not given) yielded an inhibition of 5.83%.
`O=C(Nc1cccc(-c2ccc(CN3CCCC3)cc2)c1)c1ccc(Cl)cc1` showed an inhibition of 1.42%.
Molecule `CC(C)[C@H](NC(=O)c1ccc(O)c(-c2ccc(Cl)c(Cl)c2)c1)C(=O)NCCN1CCOCC1` has an inhibition of 4.06%.
`CCNc1cc(C(=O)N[C@@H](Cc2ccccc2)[C@H](O)CNC(C)Cc2cccc(Cl)c2)cc(N2CCCCS2(=O)=O)c1` (stereo not given in full) showed an inhibition of -1.63%.
Molecule `CCN(CC)Cc1cc(Nc2c3ccc(Cl)cc3nc3cccc(OC)c23)ccc1O` has an inhibition of 5%.
`Cc1nc(-c2cccc(Nc3nccc(NCC(O)c4ccccc4)n3)c2)cs1` (stereo not given) gave an inhibition of 2.14%.
`CN(C)c1ccc(CN2CCC(NC(=O)c3ccc(-c4ccc(N(C)C)cc4)s3)CC2)cc1` gave an inhibition of -0.4%.
Molecule `C[C@@H]([C@@H](CCCCc1ccccc1)C(=O)N[C@H](C(=O)Nc1cccnc1)C(C)(C)C)N(O)C=O` has an inhibition of 2.12%.
`O=C1c2ccccc2CN1CCCN1CCC(Oc2ccc(F)cc2)CC1` gave an inhibition of -3.86%.
In the case of `COc1cc2nc(C)nc(Nc3ccc4c(ccn4Cc4ccccc4)c3)c2cc1OC`, the inhibition is reported as 5.53%.
Molecule `COc1cc2nc(N3CCC(CNC(=O)c4ccc(-c5ccc(C(=O)N(C)C)cc5)c(OCCO)c4)CC3)nc(N)c2cc1OC` has an inhibition of 2.26%.
In the case of `Oc1ccc(CC2CCCN(c3nc(NCCCOc4ccccc4-c4ccccc4)nc(N4CCNCC4)n3)C2)cc1` (stereo not given), the inhibition is reported as -1.02%.
In the case of `COc1cc(Cc2cnc(N)nc2N)cc(OCc2cccc(C(=O)O)c2)c1OC`, the inhibition is reported as 1.03%.
With `Cc1ccc2c(N/N=C/c3cccc([N+](=O)[O-])c3)cc(C)nc2c1` the inhibition was 3.94%.
`O=c1cc(NCCCNCc2cc(Br)cs2)[nH]c2ccccc12` showed an inhibition of 2.59%.
`CCN(CC)S(=O)(=O)c1ccc(Cl)c(C(=O)Nc2ccc3nc(C)sc3c2)c1` showed an inhibition of -1.58%.
With `CC(=O)Nc1cc(C(=O)Nc2cccc(-c3cccc(-c4nc5cc(C(F)(F)F)ccc5[nH]4)c3)c2)ccc1C` the inhibition was 1.84%.
In the case of `CN(C)c1ccc(-c2csc(C(=O)NCC3CCN(Cc4cccc(C(F)(F)F)c4)C3)c2)cc1` (stereo not given), the inhibition is reported as 9.26%.
`CCN(CCCN1CCCCC1)c1cc(C)nc(Nc2ccc(C)cc2C(F)(F)F)n1` was tested, and the inhibition was -1.54%.
For `Cc1cccn2c(=O)c3cc(C(=O)NC(C)c4ccccc4)c(=N)n(CCN4CCOCC4)c3nc12` (stereo not given), the inhibition was -1.52%.
With `COc1ccc2ncc(F)c([C@H](O)CN3CCC(NCc4ccc5c(c4)NC(=O)CS5)CC3)c2c1` the inhibition was -1.73%.
In the case of `CC[C@H](NC(=O)c1c(CCCN2CCN(c3ccccc3)CC2)c(-c2ccccc2)nc2cc(O)ccc12)c1ccccc1`, the inhibition is reported as 10.9%.
Work on `Cc1cccc2nc(-c3ccc(-c4ccc(NC(=O)NC5CC5c5ccccc5)cc4)cc3)[nH]c12` (stereo not given) yielded an inhibition of 4.78%.
For `Clc1ccc(Cl)c2[nH]c(CNCCCNc3nc4ccccc4[nH]3)cc12`, the inhibition was 1.29%.
`CCN(CC)c1cc(C)c2cc(NC(=O)c3cc(=O)c4ccccc4o3)ccc2n1` was tested, and the inhibition was 1.71%.
With `Cc1cccc2nc(-c3ccc(-c4ccc(CN5CCC(CCN6CCCCC6)CC5)cc4)cc3)[nH]c12` the inhibition was -1.41%.
With `O=C(NCC1CCN(C/C=C/c2ccccc2)CC1)Nc1ccc(Oc2ccccc2)cc1` the inhibition was 2.71%.
For `Cc1cc(C(=O)Nc2ccc3c(c2)CCN3C2CCN(Cc3ccc(O)cc3)C2)no1` (stereo not given), the inhibition was 2.38%.
Work on `Cc1cccc2nc(-c3ccc(-c4cccc(CNCCCNS(C)(=O)=O)c4)s3)[nH]c12` yielded an inhibition of -2.06%.
`COC(=O)Nc1ccc(-c2ccc(C(=O)NC3CCN(C[C@H](O)c4ccnc5ccc(OC)cc45)CC3)cc2)c(C)c1` was tested, and the inhibition was -1.03%.
